Shown are actives, neighbours in structure and some others; about 7.3% of the full set was active somewhere.
FMDV inh: foot and mouth disease virus antiviral activity | FMDV antiviral cell-based qHTS | Potency, µM (top dose mostly 57.9 µM), for inactives: at the top dose activity change, negative = inhibition, actives largely listed as inhibitors | 410,000 tested, 1.2% active | AID 1159524; calls by dose curve; tested in HEK293T cells; further: read-out not given here; potency means the concentration at half of the fitted maximal effect; nearly all actives have a fitted effect of over 45% in size
Vaccinia mCherry: inhibitors of vaccinia virus infection (mCherry reporter signal) | Vaccinia virus mCherry reporter infection, fluorescence | Potency, µM (series often up to 36.5 µM), inactives show at the highest dose activity change, negative = inhibition, usual class: inhibitors | 310,000 tested, 0.63% active | AID 720579; calls by dose curve; tested in A549 cells; further: potency means the concentration at half of the fitted maximal effect; nearly all actives have a fitted effect of over 35% in size
Vaccinia Venus: vaccinia inhibition (Venus reporter); Vaccinia virus Venus reporter expression, fluorescence; Potency, µM (highest dose often 36.5 µM), for the others: at the highest dose activity change, negative = inhibition, hits mostly inhibitors; 330,000 tested, 0.46% active; AID 720580; calls by dose curve; tested in A549 cells; further: potency means the concentration at half of the fitted maximal effect; nearly all actives have a fitted effect of over 30% in size
HCMV inh: human cytomegalovirus inhibition | activity change, negative = inhibition, % at 57.5 µM | HFF cells, HCMV-luciferase reporter, 72 h; stronger effect = lower value | 410,000 tested, 4.5% active; in the data active means activity change below about -60%; inconclusive means no clear call, values can overlap the other calls; inactive means above about -39%
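Two compound doses tested in HFFs infected with HCMV-luciferase, MOI 1 PFU/cell, 72 h at 37C. Lysate luminescence read with OneGlo; data normalized against buffer-only and 10uM Salinomycin inhibitor controls.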
HCV inh: HCV inhibition. Huh7.5.1 HCVcc-Cre infection, luciferase reporter, 44 h. Potency, µM (titrated, usually from 41.8 µM), inactives show at the top dose activity change, negative = inhibition, most hits filed as inhibitors. 340,000 tested, 3.4% active. AID 651820; active means well fitted inhibition curve with a large enough effect; inconclusive means small, poorly fitted or top-dose-only effect, or another doubt; inactive means no such curve, though single readings can be large or run the other way; further: potency means the concentration at half of the fitted maximal effect
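After 44 h co-culture of compound, cells and HCVcc-Cre (~0.5 moi), substrate is added for 15 min at room temperature and luciferase measured over 15 sec. Cells were seeded at 1,000/well and pre-cultured 4 h.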
Active calls of the source: *; i = inactive; ? = inconclusive; / = no result given. On the % scale 0 is the no-effect control and ±100 the full control effect.

SMILES	FMDV inh	Vaccinia mCherry	Vaccinia Venus	HCMV inh	HCV inh
CCOc1ccc(N(CC)C(=O)COc2cc(=O)n(CC)c3ccccc23)cc1	-12%	/	/	-95*	?
CCC(=O)c1ccc(OCC(=O)Nc2nc(-c3cccnc3)cs2)cc1	0%	-12%	-3%	2	14%
Cc1ccc2c(n1)sc1c(=O)n(-c3cccc(C(F)(F)F)c3)nnc12	38%	4%	-15%	8	/
CC(=O)c1cccc(NC(=O)C2Cc3c(-c4ccc(Cl)cc4)ccnc3O2)c1 (stereo not drawn)	35µM*	?	-22%	/	/
O=C(Nc1ccccn1)c1onc2c1CCCC2	14µM*	i	-14%	?	15%
COc1ccccc1N=C1NC(=O)/C(=C/c2ccc(N(C)C)cc2)S1	39%	/	/	-1	?
O=C(CN1N=C(C(F)(F)F)CC1(O)c1ccc([N+](=O)[O-])cc1)c1ccccc1 (stereo not drawn)	-5%	/	/	10	-9%
CCOc1ccc(NS(=O)(=O)c2cc(C(=O)N3CCCC3)ccc2Cl)cc1	30%	-2%	-13%	-20	?
COc1ccc(-c2[nH]nc3nc(N4CCN(C(=O)c5ccoc5)CC4)cc(C(F)(F)F)c23)cc1	?	-27%	?	-77*	/
Cc1cccc(NC(=S)N(CCN(C)C)Cc2cc3cc(C)ccc3[nH]c2=O)c1	-18%	-23%	-12%	-32	-11%
O=C(c1cc(COc2ccc(F)cc2F)on1)N1CCCC(c2ccccc2)C1 (stereo not drawn)	14%	-21%	-31%	-63*	?
O=C(NNc1ncnc2c1cnn2-c1cccc(Cl)c1)c1ccco1	25%	/	/	6	5%
O=S1(=O)c2c(F)cccc2O[C@@H](COCc2ccccc2)CN1CCc1ccc(F)cc1	-28%	-17%	0%	-21	10µM*
CC(C)(C)c1ccc(C2=NC(C)(C)N(CC(=O)Nc3ccc(F)c(F)c3)C2=O)cc1	-11%	-16%	-20%	10	/
Cc1cc(C)c(C#N)c(Nc2ccc3c(c2)OCCO3)n1	1%	6%	0%	93	2%
CC1CN(C(=O)CCCN2C(=O)c3ccccc3C2=O)CC(C)O1 (stereo not drawn)	8%	/	/	-12	7%
CCOC(=O)C1CCCN(S(=O)(=O)c2ccc(S(N)(=O)=O)cc2)C1 (stereo not drawn)	-27%	i	-15%	-34	?
O=C(O)c1cnn2c(C(F)(F)F)cc(-c3ccco3)nc12	-18%	/	/	0	5%
Cc1cc(C(=O)CSc2nc3ccc(Cl)cc3[nH]2)c(C)n1CC1CCCO1 (stereo not drawn)	14µM*	?	-30%	-66*	8.9µM*
CCN1/C(=C\C=C(C(C)=O)C(C)=O)Sc2ccccc21	-5%	-22%	-1%	23	-21%
COc1ccc(-c2n[nH]c(C)c2-c2cnn(-c3ccccc3)c2)c(O)c1C	5%	/	/	-77*	11µM*
CCOc1ccc(S(=O)(=O)N(CC(=O)Nc2ccc(OC)c(Cl)c2)c2ccccc2)cc1	0%	-15%	-14%	-60*	/
CC1(C)CC(CCC(=O)Nc2ccc(S(N)(=O)=O)cc2)C(=O)O1 (stereo not drawn)	-25%	/	/	29	15%
CCCCNC(=O)COC(=O)c1c2c(nc3ccccc13)CCC2	-29%	-5%	-4%	0	?
Cc1nnc(C)c2c(C)n(C(C)c3ccccc3)c(C)c12 (stereo not drawn)	?	-21%	-24%	?	10µM*
SMILES	FMDV inh	Vaccinia mCherry	Vaccinia Venus	HCMV inh	HCV inh
Cc1cc([N+](=O)[O-])c2[nH]c(C(=O)N/N=C/c3ccccc3C(=O)O)c(-c3ccccc3)c2c1	-5%	/	/	-80*	?
Cc1ccc(N(CC(=O)Nc2cc(Cl)ccc2Oc2ccccc2)S(C)(=O)=O)c(C)c1	?	/	?	-10	11µM*
COc1ccc(C(=O)C2CCCN(Cc3cccn3-c3ccccn3)C2)c(OC)c1 (stereo not drawn)	?	?	-13%	-67*	?
CCOC(=O)c1c(S(=O)(=O)NC2CCN(C(=O)OCC)CC2)c(C)n(C)c1C	26%	/	/	-4	18%
CCCCCn1c(CN2CCN(c3cccc(Cl)c3)CC2)nc2c1c(=O)n(C)c(=O)n2C	/	-6%	-24%	-39	?
Cc1cccc(NC(=O)N2CCN(Cc3ccc(Cl)cc3)CC2)c1	-28%	-10%	-27%	-63*	?
CC1(C)Cc2c(c(N3CCOCC3)nc3sc4c(NCCN5CCOCC5)nnnc4c23)CS1	0%	/	/	4	11µM*
O=C(NNC(=S)Nc1cccc(C(F)(F)F)c1)c1ccc(Cl)cc1Cl	-27%	?	?	-66*	?
CCOC1=C2[C@@H](CN(S(=O)(=O)c3ccccc3C)[C@H]2c2ccc(Cl)cc2)[C@H]2C(=O)NC(=O)[C@H]2C1	-16%	5%	10%	-76*	/
CN(C)c1ccc(CNCCC(Cc2ccccc2)c2ccco2)cc1 (stereo not drawn)	-27%	?	-11%	?	?
C=CCOc1ccccc1OCC(O)CNC(C)C (stereo not drawn)	-12%	-16%	-15%	-22	1µM*
C=C(CN(C)C)C(=O)c1ccc(C)cc1C	-6%	?	?	-77*	?
CN(C)CCNC(=S)Nc1ccc(-c2nc3ccccc3[nH]2)cc1	36%	/	/	116	-20%
COc1cccc(C(=O)N/N=C/C(Br)=C/c2ccccc2)c1	6%	?	?	?	?
Cc1nc(Sc2nnnn2C2CC2)c2c(-c3ccccc3)csc2n1	/	?	-28%	/	/
COc1cccc(-n2c(SCC(=O)Nc3ccc4c(c3)CCC4)nc3ccccc3c2=O)c1	-15%	i	-13%	-70*	?
COC(=O)c1cc(CNC(=O)c2ccc(S(=O)(=O)N(C)c3ccccc3)cc2)ccc1OC	?	-7%	-22%	-2	4µM*
Cc1nc2ccn(Cc3ccco3)c(=O)c2cc1C(=O)NCc1ccc(Cl)cc1	-3%	-10%	-9%	-38	/
Cc1ccc(-n2nnnc2Sc2nc([N+](=O)[O-])nn2C)cc1C	0%	-25%	-13%	-17	-21%
Cc1ccc(S(=O)(=O)Nc2ccccc2-c2ccccc2NS(=O)(=O)c2ccc(C)cc2)cc1	-26%	/	-29%	28	6%
COc1c(C)cc(C(=O)C2CCCN(Cc3ccc(Oc4ncccn4)cc3)C2)cc1C (stereo not drawn)	?	/	/	-83*	?
CCCOC(=O)CSC1=C(C#N)C(c2ccccc2Cl)CC(=O)N1 (stereo not drawn)	-21%	-28%	-15%	-8	32µM*
COc1cccc(C(=O)NCCS(=O)(=O)N2CC(C)CC(C)C2)c1 (stereo not drawn)	-9%	-25%	-18%	-29	8%
O=C1/C(=C\c2cc(Cl)c(O)c(Cl)c2)SC(=S)N1Cc1ccccc1	?	-5%	i	-99*	?
CC1CCCCN1c1ncnc2ccccc12 (stereo not drawn)	/	-7%	-30%	-88*	?

Screening data as filed in PubChem.
